Source: PubChem BioAssay (National Center for Advancing Translational Sciences (NCATS))
Most compounds without a hit are left out; they make up all but 5.5% or so of the library.
Gal4-VP16 FLuc = inhibits Gal4-VP16 luciferase reporter, ROR gamma counter-screen; AID 2546; Potency, µM (top dose mostly 53.6 µM), hits mostly inhibitors; Drosophila S2 Gal4-VP16 UAS-luciferase, luminescence, 20 h; 310,000 tested, 3.5% active;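 also: Gal4-VP16 expression switched on by copper sulfate through the metallothionein promoter; nearly all actives have a fitted effect of over 50% in size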
Mito fusion act = mitochondrial division inhibition or fusion activation; Potency, µM (doses to about 46.1 µM), most hits filed as activators; S. cerevisiae fusion-defective mutant growth rescue, CellTiterGlo 48 h; 320,000 tested, 0.23% active; also: nearly all actives have a fitted effect of over 45% in size
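Temperature-sensitive fusion-defective S. cerevisiae (e.g. fzo1-1, mgm1-5) were grown with compound in YPEG medium (3% ethanol, 3% glycerol) for 48 hours at 37C. Growth rescue was measured as viability by CellTiterGlo luminescence after 10 minutes at ambient.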
a7 integrin act = activators of alpha7 integrin expression for muscular dystrophy | 350,000 tested, 0.064% active | AID 624291 | alpha7betagal myoblasts, beta-gal FDG fluorescence, 48 h | Potency, µM (top dose mostly 38.3 µM), actives largely listed as activators; also: nearly all actives have a fitted effect of over 60% in size
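Alpha7betagal+/- myoblasts (passage 13) were plated 16-24 hr, then exposed to compounds (1:260 dilution of DMSO stock) for 48 hours at 37C. After MPER lysis, β-galactosidase reporter activity was read as FDG fluorescence (ex 480/em 540) after 30 minutes.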
uPA generation = blocks generation of uPA at the cell surface; cell surface uPA generation assay, qHTS; Potency, µM (series often up to 38.3 µM), usual class: inhibitors; 330,000 tested, 0.31% active; AID 540303; active = well fitted inhibition curve with a large enough effect; inconclusive = small, poorly fitted or top-dose-only effect; inactive = no such curve, though single readings can be large or run the other way; tested in mouse RAW 264.7 cells; also: nearly all actives have a fitted effect of over 55% in size
RORgamma inh = ROR gamma (mouse) transcription inhibition; Drosophila S2 Gal4-RORgamma UAS-luciferase reporter, 20 h; Potency, µM (top dose mostly 53.6 µM), hits mostly inhibitors; 310,000 tested, 5.4% active; also: nearly all actives have a fitted effect of over 60% in size
Target sequence (P51450 whole entry, looked up, the tested form may be a part): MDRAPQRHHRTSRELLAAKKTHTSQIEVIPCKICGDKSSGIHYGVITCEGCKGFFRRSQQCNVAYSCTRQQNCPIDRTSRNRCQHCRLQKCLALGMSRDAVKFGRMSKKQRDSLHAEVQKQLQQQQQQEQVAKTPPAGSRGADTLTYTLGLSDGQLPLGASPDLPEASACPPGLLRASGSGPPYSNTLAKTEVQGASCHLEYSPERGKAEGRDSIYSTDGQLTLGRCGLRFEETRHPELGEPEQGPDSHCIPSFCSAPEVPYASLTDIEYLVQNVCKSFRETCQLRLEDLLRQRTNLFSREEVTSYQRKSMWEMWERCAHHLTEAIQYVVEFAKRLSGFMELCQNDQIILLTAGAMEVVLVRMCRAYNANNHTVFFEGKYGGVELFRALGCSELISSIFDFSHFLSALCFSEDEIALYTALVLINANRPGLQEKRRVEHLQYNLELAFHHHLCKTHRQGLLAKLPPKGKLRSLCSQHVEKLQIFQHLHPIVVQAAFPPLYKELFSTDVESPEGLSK
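Drosophila S2 cells stably expressing Gal4-DBD/mouse RORγ fusion under metallothionein promoter plus UAS-luciferase; compound 1 h, then 700 uM CuSO4 induction for 20 h at ambient temperature; inhibition read as reduced luminescence.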
BCR signal inh = inhibitors of chronic active B-cell receptor signaling; Potency, µM (top dose mostly 46.1 µM), most hits filed as inhibitors; ABC-DLBCL IkBa-CBG/CBR reporter, luminescence ratio, 4 h; AID 493014; 340,000 tested, 0.05% active; active = well fitted inhibition curve with a large enough effect in the signal ratio, with a control signal flat, not every such curve was filed as active; inconclusive = small, poorly fitted or top-dose-only effect, or effect the other way, or a change in a side signal; the % refers to the signal ratio
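TMD8 human ABC-DLBCL cells with doxycycline-inducible IκBα–green luciferase fusion and unfused red luciferase, in 0.5% FBS medium; compounds up to 46 uM, 4 h at 37C. Green/red luminescence ratio, filter-overlap corrected, fitted to concentration-response curves.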
Numbers stand for hits; 0 = inactive; ? = inconclusive; - = no result given; [ ] = another dose, or the depositor's remark. Unless noted, calls follow the shape of the dose curve; as a rule, active = well fitted curve in the direction sought with a large enough effect; inconclusive = small, poorly fitted or top-dose-only effect, or another doubt; inactive = no such curve, though single readings can be large; an effect the other way counts as inactive or inconclusive.

SMILES	Gal4-VP16 FLuc	Mito fusion act	a7 integrin act	uPA generation	RORgamma inh	BCR signal inh
CCN1C(=O)/C(=C/c2ccc(C)o2)N(C)C1=S	12.6µM	0	0	0	?	?
O=C(O)c1ccc(N/N=C/c2c[nH]c3ccccc23)cc1	0.316µM	0	0	0	0.0355µM	?
O=C1C(=O)c2ccccc2C(O)=C1c1ccccc1F	1.26µM	0	0	0	0	0
c1ccc2nc(-c3nc4ccccc4[nH]3)ccc2c1	-	0	0	0	0[0.365 µM]	?
O=C(COc1ccc(Cl)cc1)Nc1nnc(-c2ccco2)o1	?	0	0	0	11.2µM	0
COc1ccc(C(=O)N/N=C/c2ccccn2)cc1	-	-	0	-	-	-
S=c1[nH]nc(Cn2cnc3ccccc32)n1-c1ccccc1Cl	0	0	0	0	0	0
CCOc1ccc(C2C=C(c3ccc(F)cc3)Nc3ncnn32)cc1 (centres undefined)	?	0	0	0	12.6µM	?
Cc1cccc(C(=O)NN/C=C/C(=O)c2ccccc2)c1	5µM	0	0	0	6.3µM	?
CCNC(=S)NCc1ccc(OC)c(OC)c1	0	0	?	0	0	0
CCc1nonc1NC(=O)c1oc2ccc(F)cc2c1C	0	0	0	0	0	0
Cc1ccc(N=C2NC(=O)/C(=C/c3cccn3C)S2)c(C)c1	0	0	0	0	10µM	?
CC1Cn2cc(C(=O)Nc3ccccc3C(F)(F)F)c(=O)c3c(Cl)ccc(c32)O1 (centres undefined)	-	0	-	-	-	0
O=C(Nc1ccon1)c1ccc(OC2CCCC2)cc1	0	0	0	10µM	0	0
O=C(NCc1ccncc1)C(=O)N/N=C/c1ccc(OCc2ccccc2)cc1	0	0	0	0	0	0
Cc1cccc(Nc2nnc(SCC(=O)Nc3ccccc3[N+](=O)[O-])s2)c1C	0	0	0	0	18µM	0
Oc1ccc(N=Cc2ccc(O)c(O)c2)cc1	10µM	0	0	0	4.47µM	0
Cc1ccccc1C(=O)NC(=S)NCc1ccccc1	7.1µM	0	0	0	6.3µM	0
Cc1cc(C)n(-c2nc3ccccc3c(=O)n2OCc2ccc(F)cc2)n1	?	?	0	0	?	?
CN1c2ccccc2C(C)(C)[C@]12C=Cc1cc(O)ccc1O2	15.8µM	0	0	0	0	0
O=C(Nc1nc2ccccc2s1)c1ccc(F)cc1	?	0	0	?	4.47µM	?
COc1cc(/C=C2\SC(=Nc3ccc(O)cc3)NC2=O)cc(OC)c1O	0	0	0	0	0	0
COc1ccccc1-c1c(-c2ccc(O)cc2O)n[nH]c1C(F)(F)F	0	0	?	0	?	?
COc1ccccc1N1CCN(CCCC(=O)c2ccc(F)cc2)CC1	0	0	-	0	0	0
Nc1nc2c(F)cccc2s1	0	0	0	0	0	?
SMILES	Gal4-VP16 FLuc	Mito fusion act	a7 integrin act	uPA generation	RORgamma inh	BCR signal inh
O=[N+]([O-])c1ccccc1/C=N/N1CCN(c2ccncc2S(=O)(=O)N2CCCCC2)CC1	0	11.2µM	0	0	0	0
COc1ccc2c(c1OC)CN1CCc3cc4c(cc3[C@@H]1[C@@H]2O)OCO4	0	0	0	0	0	0
O=C1C2=CC[C@H]3C(=O)N(C4CCCCC4)C(=O)[C@@H]3[C@@H]2[C@H](O)[C@@H]2O[C@H]12	?	-	-	-	2µM	-
CCC(C)c1ccc(NC(=S)NCCn2cc(Cl)cn2)cc1 (centres undefined)	10µM	0	0	-	3.16µM	0
COC(=O)C1=C(C(=O)OC)SC2(S1)C(C(=O)OC)=C(C(=O)OC)SC1=C2c2cc(C)ccc2NC1(C)C	?	0	0	0	4.47µM	0
Cc1ccc(S(=O)(=O)N2CCC(C(=O)Nc3ccc(S(=O)(=O)N4CCCC4)cc3)CC2)cc1C	-	0	0	0	-	0
CC(C)CNC(=S)NC1CCCC1	?	0	0	0	10µM	?
CNC(=S)N/N=C/c1c(C)nn(-c2ccccc2)c1Cl	0.89µM	0	0	-	?	?
Cc1cc(=O)n2cccc(O)c2n1	1.8µM	0	0	0	0.89µM	?
Cc1ccccc1CS(=O)(=O)Cc1ccc(C(=O)NCCc2ccc(Cl)cc2)o1	-	-	-	-	-	0
CCOc1ccc(Cc2n[nH]c(=S)n2N)cc1	0	0	0	0	0	0
CCOc1cc(C(=O)NC(=S)Nc2nc(C)cc(C)n2)cc(OCC)c1OCC	?	0	0	0	11µM	0
Cc1ccc2c(Cl)c(C(=O)N/N=C/c3cccn3C)sc2c1	1.6µM	0	0	0	1.3µM	0
COc1ccc(Cl)cc1NC(=O)CCc1nnc2ccc(N3CCC4(CC3)OCCO4)nn12	0	0	0	0	0	0
O=C(Nc1ccc2ccccc2n1)c1ccccc1Cl	?	?	0	?	12.6µM	?
CCN(C(=O)Cn1nc(C)n2c(cc3cc(C)ccc32)c1=O)c1ccccc1	0	0	0	0	0	0
C/C(=N\NC(N)=S)C1C2C3CC4C5CC(C42)C1C53 (centres undefined)	?	0	0	0	1.1µM	0
Cc1cc(C)cc(NC(=O)CN2C(=O)c3ccccc3Sc3ccc(C(=O)N4CCCC4)cc32)c1	-	-	-	-	-	0
Cc1c(C(=O)Nc2nonc2-c2ccc(F)cc2)oc2ccc(F)cc12	?	?	0	0	8.91µM	?
N#C/C(=C/c1ccc(-c2ccc([N+](=O)[O-])cc2)o1)C(=O)Nc1nc(-c2cccs2)cs1	-	-	0	0	-	-
CC1(C)CC(=O)C2=C(C1)O[C@@]1(CCCCN3C(=O)c4ccccc4C3=O)Cc3cc(C#N)ccc3C2O1	0[10 µM]	0[9.22 µM]	-	-	0[10 µM]	?
O=C(c1cc(C(F)(F)F)cc(C(F)(F)F)c1)N1CCC2(CCCN(Cc3nccs3)C2)CC1	0	-	-	-	0	-
Cc1ccc(NC(=S)NC(NC(=O)C(C)(C)C)C(Cl)(Cl)Cl)c(C)c1 (centres undefined)	0	0	0	0	13µM	0
Cc1cc(C)n2c(SC(C)C(=O)NC3(C#N)CCCCC3)nnc2n1 (centres undefined)	-	0	0	0	-	0
CCCCn1c(C23CC4CC(CC(C4)C2)C3)n[nH]c1=S	3.2µM	0	0	0	2.8µM	0
O=C(NC1CCCC1)c1ccc(CS(=O)(=O)Cc2ccccc2F)o1	0	0	4.5µM	?	0	0
CC(C)CC(=O)NC(=S)NNC(=O)c1ccc([N+](=O)[O-])cc1	5.6µM	0	0	0	4µM	0
CCC(C)c1ccc(NC(=S)NCCn2cc(Br)cn2)cc1 (centres undefined)	11.2µM	0	0	0	2.24µM	?
CCCN1CNC(=S)N(c2ccc(C)cc2C)C1	?	0	0	0	4µM	0
COc1ccc(CC(=O)NC(c2ccccc2)c2ccc(C)cc2)c(OC)c1 (centres undefined)	0	0	0	0	0	0
